# Source: PubChem BioAssay AID2578 (National Center for Advancing Translational Sciences (NCATS), 2010)
# Active and inactive are the calls of the source. Calls come from the whole dose curve; as a rule, active = well fitted curve in the direction sought with a large enough effect; inactive = no such curve, though single readings can be large or run the other way.
# Molecular target: Alpha-galactosidase A (Homo sapiens) (UniProt P06280)
# Test: qHTS Assay for Inhibitors and Activators of N370S glucocerebrosidase as a Potential Chaperone Treatment of Gaucher Disease: Alpha-Galactosidase Counterscreen
# Conditions: purified enzyme, 4-MU-alpha-Gal fluorescence, 20 min; series mostly up to 57.5 µM
# Excerpt: NIH Chemical Genomics Center [NCGC] NIH Molecular Libraries Probe Production Centers Network [MLPCN] MLPCN Grant: MH086442-01 Assay Submitter (PI): Wei Zheng Glucocerebrosidase (GC) catalyzes the hydrolysis of beta-glucocerebroside to glucose and ceramide in lysosomes. Mutations in the glucocerebrosidase gene result in Gaucher disease, an autosomal recessive lysosomal storage disorder. Many of the mutations encountered in patients with Gaucher disease are missense alterations that may cause misfolding, decreased stability and/or mistrafficking of this lysosomal protein. […] These inhibitors include iminosugar analogs and three non-iminosugar inhibitors identified from a previous HTS of 62,000 compounds with the wild type recombinant enzyme. However, the enhancement of enzyme activity by the chaperone action of an enzyme inhibitor must be balanced against the direct inhibition of the enzyme. An enzyme activator could also function as a chaperone by binding to the enzyme and helping to correct its misfolding and mistrafficking. While activators for GC have not yet been identified, they may have better therapeutic potential than inhibitors. Therefore the discovery and development of chemical activators may provide a new strategy for the chaperone therapy. To characterize compound selectivity, selected hits from the primary screen were screened against purified alpha-galactosidase, a related sugar hydrolase. Alpha-galactosidase is a homodimeric glycoprotein that hydrolyzes the terminal alpha-galactosyl moieties from glycolipids and glycoproteins.
# NCGC Assay Protocol Summary: This is a fluorogenic enzyme assay with 4-Methylumbelliferyl alpha-D-galactopyranoside as the substrate and human […] as the enzyme preparation. Upon the hydrolysis of this fluorogenic substrate, the resulting product, […]. 4-Methyllumbelliferone, can be excited at 365 nm and emits at 440 nm. This fluorescence which can be detected by a standard fluorescence plate reader. Data were normalized to the controls for basal activity (without enzyme) and 100% activity (with enzyme). In the AC50 values were determined from concentration-response data modeled with the standard Hill equation. Assay buffer: 50 mM citric acid (titrated with potassium phosphate to pH 4.5), 0.005% Tween-20, pH 4.5. (pH 4.5 is an optimal condition for this enzyme assay) 1536-well assay protocol for the human alpha-galactosidase: (1) Add 2 ul/well of enzyme (12 nM final) (2) Add 23 nL compounds in DMSO solution. The final titration was 0.7 nM to 77 uM. (3) Add 1 ul of substrate ([…]) (4) Incubate at room temperature for 20 min. (5) Add 2 ul stop solution (1M NaOH and 1M Glycine mixture, pH 10) (6) Detect the assay plate in a ViewLux plate reader (PerkinElmer) with Ex=365 nm and Em=440nm. Keywords: MLSMR, MLPCN, NIH Roadmap, qHTS, NCGC, : Alpha-galactosidase, Fabry Disease, pharmacological chaperone, chaperone therapy
# Alpha-galactosidase A (Homo sapiens), sequence (P06280 whole entry, looked up): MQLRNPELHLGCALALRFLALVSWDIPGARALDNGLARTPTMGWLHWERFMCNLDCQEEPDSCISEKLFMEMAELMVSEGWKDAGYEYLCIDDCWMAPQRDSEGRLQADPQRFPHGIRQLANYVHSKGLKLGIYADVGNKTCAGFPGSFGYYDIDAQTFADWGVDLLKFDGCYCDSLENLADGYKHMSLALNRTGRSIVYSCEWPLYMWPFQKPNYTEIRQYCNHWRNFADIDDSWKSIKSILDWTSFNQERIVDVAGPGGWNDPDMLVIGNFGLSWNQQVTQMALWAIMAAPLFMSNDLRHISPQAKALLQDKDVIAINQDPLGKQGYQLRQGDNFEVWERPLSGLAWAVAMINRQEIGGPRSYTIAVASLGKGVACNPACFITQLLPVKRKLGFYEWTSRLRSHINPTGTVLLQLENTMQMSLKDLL
row,SMILES,outcome
1,O=S(=O)(c1ccc(F)cc1)N1CCN(c2nc(-c3ccccc3)nc3ccccc23)CC1,inactive
2,O=S(=O)(c1ccc(Cl)cc1)N1CCN(c2nc(-c3cccc(Br)c3)nc3ccccc23)CC1,inactive
3,O=S(=O)(c1cccc(Br)c1)N1CCN(c2nc(-c3cccs3)nc3ccccc23)CC1,inactive
4,O=S(=O)(c1ccc2c(c1)CCCC2)N1CCN(c2nc(-c3ccccc3)nc3ccccc23)CC1,inactive
5,COc1ccc(-c2nc(N3CCN(S(=O)(=O)c4ccccc4)CC3)c3ccccc3n2)cc1,inactive
6,O=S(=O)(c1ccc(OC(F)(F)F)cc1)N1CCN(c2nc(-c3cccs3)nc3ccccc23)CC1,inactive
7,O=S(=O)(c1cccc(C(F)(F)F)c1)N1CCN(c2nc(-c3ccccc3)nc3ccccc23)CC1,inactive
8,CCOC(=O)c1ccc(S(=O)(=O)N2CCN(c3nc(-c4cccs4)nc4ccccc34)CC2)cc1,inactive
9,CC(=O)c1ccc(S(=O)(=O)N2CCN(c3nc(-c4ccccc4)nc4ccccc34)CC2)cc1,inactive
10,O=S(=O)(c1ccc(C(F)(F)F)cc1)N1CCN(c2nc(-c3ccccc3)nc3ccccc23)CC1,inactive
11,O=S(=O)(c1ccccc1)N1CCN(c2nc(-c3cccs3)nc3ccccc23)CC1,inactive
12,O=S(=O)(c1ccccc1Cl)N1CCN(c2nc(-c3cccs3)nc3ccccc23)CC1,inactive
13,N#Cc1ccccc1S(=O)(=O)N1CCN(c2nc(-c3ccccc3)nc3ccccc23)CC1,inactive
14,O=S(=O)(c1cccc(Cl)c1)N1CCN(c2nc(-c3cccs3)nc3ccccc23)CC1,inactive
15,O=S(=O)(c1cccc(C(F)(F)F)c1)N1CCN(c2nc(-c3cccs3)nc3cc(Cl)ccc23)CC1,inactive
16,N#Cc1ccccc1S(=O)(=O)N1CCN(c2nc(-c3cccs3)nc3ccccc23)CC1,inactive
17,O=S(=O)(c1ccc(Cl)cc1)N1CCN(c2nc(-c3ccccc3)nc3ccccc23)CC1,inactive
18,N#Cc1ccc(S(=O)(=O)N2CCN(c3nc(-c4ccccc4)nc4ccccc34)CC2)cc1,inactive
19,NS(=O)(=O)c1ccc(S(=O)(=O)N2CCN(c3nc(-c4cccs4)nc4ccccc34)CC2)cc1,inactive
20,CCOc1ccc(S(=O)(=O)N2CCN(c3nc(-c4ccccc4)nc4ccccc34)CC2)cc1,inactive

row,SMILES,outcome
1,COc1ccc(S(=O)(=O)N2CCN(c3nc(-c4cccs4)nc4ccccc34)CC2)cc1,inactive
2,O=S(=O)(c1ccc2c(c1)CCC2)N1CCN(c2nc(-c3ccccc3)nc3ccccc23)CC1,inactive
3,O=S(=O)(c1ccc(F)cc1)N1CCN(c2nc(-c3cccs3)nc3cc(Cl)ccc23)CC1,inactive
4,Cc1ccc(S(=O)(=O)N2CCN(c3nc(-c4cccs4)nc4ccccc34)CC2)cc1,inactive
5,O=S(=O)(c1ccc(F)cc1)N1CCN(c2nc(-c3ccc(F)cc3)nc3cc(Cl)ccc23)CC1,inactive
6,N#Cc1ccc(S(=O)(=O)N2CCN(c3nc(-c4cccs4)nc4ccccc34)CC2)cc1,inactive
7,O=S(=O)(c1cccc(Cl)c1)N1CCN(c2nc(-c3ccccc3)nc3ccccc23)CC1,inactive
8,O=[N+]([O-])c1cccc(S(=O)(=O)N2CCN(c3nc(-c4ccccc4)nc4ccccc34)CC2)c1,inactive
9,Cc1ccc(S(=O)(=O)N2CCN(c3nc(-c4ccccc4)nc4ccccc34)CC2)cc1,inactive
10,O=S(=O)(c1ccccc1C(F)(F)F)N1CCN(c2nc(-c3ccccc3)nc3ccccc23)CC1,inactive
11,O=S(=O)(c1ccccc1Cl)N1CCN(c2nc(-c3ccccc3)nc3ccccc23)CC1,inactive
12,O=S(=O)(c1ccc(Cl)cc1)N1CCN(c2nc(-c3ccc(F)cc3)nc3cc(Cl)ccc23)CC1,inactive
13,Cc1ccc(-c2nc(N3CCN(S(=O)(=O)c4ccc(F)cc4)CC3)c3ccc(Cl)cc3n2)cc1,inactive
14,O=S(=O)(c1ccc(Cl)cc1)N1CCN(c2nc(-c3cccs3)nc3ccccc23)CC1,inactive
15,COc1ccc(-c2nc(N3CCN(S(=O)(=O)c4ccc(F)cc4)CC3)c3ccccc3n2)cc1,inactive
16,O=S(=O)(c1ccccc1)N1CCN(c2nc(-c3ccc(F)cc3)nc3cc(Cl)ccc23)CC1,inactive
17,O=[N+]([O-])c1ccc(S(=O)(=O)N2CCN(c3nc(-c4cccs4)nc4ccccc34)CC2)cc1,inactive
18,O=S(=O)(c1ccccc1Br)N1CCN(c2nc(-c3cccs3)nc3ccccc23)CC1,inactive
19,O=S(=O)(c1ccc2ccccc2c1)N1CCN(c2nc(-c3cccs3)nc3ccccc23)CC1,inactive
20,COc1ccc(-c2nc(N3CCN(S(=O)(=O)c4ccc(C)cc4)CC3)c3ccccc3n2)cc1,inactive
